# Tests used:
# Experiment in all cases: PBM binding z-score (relative to random genomic background probes); higher = stronger binding; sequences stand for … in GC…GCGATTGACAGCGTAGAATGAAGG
# [1] = test system: FXR:RXRa (NR concentration 270 nM, RXRa partner concentration 90 nM)
# Method in brief: (§1)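 Antibodies against each partner of ligand-free nuclear receptor dimers (one per run) detected binding on custom Agilent 4×180K protein-binding microarrays after 1 h incubation. The double-stranded probes had 34-nt variable regions carrying direct-repeat seeds, single-nucleotide variants, half-site ablations and random human genomic background sequences. Binding z-scores, from regression-normalized fluorescence, use the random background probes as reference.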
# [2] = test system: LXRa:RXRa (NR concentration 270 nM, RXRa partner concentration 90 nM)
# Method in brief: as §1
# [3] = test system: LXRa homodimer (NR concentration 270 nM)
# Method in brief: as §1
# [4] = test system: LXRb:RXRa (NR concentration 270 nM, RXRa partner concentration 90 nM)
# Method in brief: as §1
# [5] = test system: LXRb homodimer (NR concentration 270 nM)
# Method in brief: as §1
# [6] = test system: PPARa:RXRa (NR concentration 270 nM, RXRa partner concentration 90 nM)
# Method in brief: as §1
# [7] = test system: PPARg:RXRa (NR concentration 180 nM, RXRa partner concentration 90 nM)
# Method in brief: as §1
# [8] = test system: PPARg:RXRa 270nM:90nM, anti-RXR (NR concentration 270 nM, RXRa partner concentration 90 nM)
# Method in brief: as §1
# [9] = test system: PPARg:RXRa 30nM:10nM, anti-RXR (NR concentration 30 nM, RXRa partner concentration 10 nM)
# Method in brief: as §1
# [10] = test system: PPARg:RXRa 90nM:30nM, anti-RXR (NR concentration 90 nM, RXRa partner concentration 30 nM)
# Method in brief: as §1
# [11] = test system: PPARg:RXRa DBDmut IVT, anti-RXR (DBD mutation: RXRa K156A/R161A, NR concentration 270 nM, RXRa partner concentration 90 nM)
# Method in brief: as §1
# [12] = test system: PPARg:RXRa IVT, anti-PPARg (NR concentration 270 nM, RXRa partner concentration 90 nM)
# Method in brief: as §1
# [13] = test system: PPARg DBDmut:RXRa IVT, anti-PPARg (DBD mutation: PPARg1 K132A/R137A, NR concentration 270 nM, RXRa partner concentration 90 nM)
# Method in brief: as §1
# [14] = test system: PPARg DBDmut IVT, anti-PPARg (DBD mutation: PPARg1 K132A/R137A, NR concentration 270 nM)
# Method in brief: as §1
# [15] = test system: PPARg homodimer (NR concentration 180 nM)
# Method in brief: as §1
# [16] = test system: PXR:RXRa (NR concentration 270 nM, RXRa partner concentration 90 nM)
# Method in brief: as §1
# [17] = test system: PXR homodimer (NR concentration 270 nM)
# Method in brief: as §1
# [18] = test system: RARa:RXR (NR concentration 270 nM, RXRa partner concentration 90 nM)
# Method in brief: as §1
# [19] = test system: RARa homodimer (NR concentration 270 nM)
# Method in brief: as §1
# [20] = test system: RARb:RXRa (NR concentration 270 nM, RXRa partner concentration 90 nM)
# Method in brief: as §1
Sequence,PBM binding z-score [1],PBM binding z-score [2],PBM binding z-score [3],PBM binding z-score [4],PBM binding z-score [5],PBM binding z-score [6],PBM binding z-score [7],PBM binding z-score [8],PBM binding z-score [9],PBM binding z-score [10],PBM binding z-score [11],PBM binding z-score [12],PBM binding z-score [13],PBM binding z-score [14],PBM binding z-score [15],PBM binding z-score [16],PBM binding z-score [17],PBM binding z-score [18],PBM binding z-score [19],PBM binding z-score [20]
GGAACGCGGGCAAAGTTGATAGCATCTGTCGACG,-0.48,-0.465,-0.736,-0.893,-0.943,1.67,2.51,4.63,1.85,4.06,0.331,0.502,-0.831,-0.512,-0.0903,-0.43,-0.509,0.0758,-0.689,0.414
TCTATTAGTTGAAGGGCTACCGACGAGTCCGTTT,0.932,0.924,0.312,0.431,0.511,0.594,-0.151,2.01,3.62,2.96,2.41,0.0404,0.251,-0.451,1.24,0.647,0.375,0.611,1.16,0.525
AGTCAAAGTTCAGGACGAGGTAACGAAAAGCACG,4.17,3.54,0.921,1.92,0.307,3.39,4.87,5.02,2.18,4.04,0.0438,2.03,0.538,0.477,1.63,2.75,1.22,2.71,0.551,4.3
CCTAGCAGGCCAATCTGGGGCACTCAAGGCTTGA,-0.393,-0.285,-0.624,-0.768,-1.24,0.967,0.549,0.547,-0.732,-0.289,3.51,3.96,-0.514,-1.4,-0.431,-0.51,-1.01,-0.273,-0.87,0.323
TCTAGCAGGCCAGACGGTCACTCAAGAGGTACGG,-0.139,-0.465,-0.491,-0.378,-0.934,0.21,0.662,1.52,1.72,1.67,0.883,0.0624,-0.226,-0.934,-0.417,-0.727,-0.716,-0.457,-0.452,1.04
ACAGACAGGTGCGTGAAGGTAACTCAGCTGGACG,-0.446,-0.525,-0.81,-0.869,-0.883,-0.268,0.476,-0.586,-0.564,-0.492,-0.935,-0.58,0.0563,-0.077,-0.238,-0.583,-0.495,-0.585,-0.862,-0.307
AGTCAACGTTCATCTAGGTAACGTAAGATATGCT,-0.27,-0.156,-0.154,-0.204,-0.325,0.365,0.767,0.288,0.292,0.234,0.5,1.94,0.919,0.334,0.649,-0.212,-0.489,0.244,-0.0246,0.796
CAAACTAGGTCAAGGACAGTGAATCTCCGCACGC,3.5,2.6,0.383,1.84,0.431,4.98,7.68,6.71,4.3,6.04,8.06,8.33,5.83,2.41,2.39,1.42,0.22,2.41,1.49,4.06
CAAACTAAGTCAAGAGGTCAAAGTCCGCTTCCCG,5.6,5.87,5.56,5.06,1.95,5.52,4.19,5.54,2.73,4.86,2.44,3.45,0.624,0.834,4.63,5.85,2.97,6.57,2,4.35
TAGCCTAGGTCATCGGCCAGTATACCACGCGAAC,4.02,3.35,0.717,2.54,0.178,3.56,2.62,2.75,0.448,1.67,1.44,2.98,1.05,0.00127,1.6,1.62,-0.365,2.58,-0.512,3.75
TCATATAGGTACACAGGTGAAAGTCCGTAAGTTA,0.94,1.1,0.566,1.09,0.0342,1.94,2.32,3.69,4.18,4.15,3.06,2.34,0.518,0.496,1.23,1,0.981,0.908,1.26,0.943
ACAGACAGGTGAGTGAAGGTAACTCATCTGGACG,0.0966,-0.0411,-0.402,-0.512,-0.306,-0.155,0.684,0.0954,0.12,-0.143,0.0887,0.393,0.131,-0.119,-1.01,-0.3,-0.565,0.0538,-0.677,0.49
CCTAGTTGGTCAAGGTCACAAACGCTATAGGTAC,3.97,3.32,1.64,3.45,0.933,3.93,3.16,3.43,1.09,2.53,2.22,3.73,1.23,1.64,2.99,3.94,1.93,4.17,2.34,4.05
GCTTACGGGTCAAAGGTTATAGAATGAATAGAAT,7.46,6.03,0.9,5.71,0.667,7,11.4,9.46,10.1,10.7,4.71,5.44,1.37,1.09,1.73,6.07,0.466,8.42,0.715,4.59

# Source: the supplement of paper PMC6555819
